High-throughput results from PubChem BioAssay.
Most compounds without a hit are left out; they make up all but 1% or so of the library.
gsp ag: qHTS for Agonist of gsp, the Etiologic Mutation Responsible for Fibrous Dysplasia/McCune-Albright Syndrome: qHTS; 0.13% of 340,000 active; Potency, µM (doses to about 76.9 µM), for the others: top-dose activation (cAMP increase), usual class: activators; AID 624287, 2012; gsp mutant cells, cAMP HTRF, 30 min; active = well fitted activation curve with a large enough effect; inconclusive = small, poorly fitted or top-dose-only effect, or another doubt; inactive = no such curve, though single readings can be large or run the other way; cell line not stated here;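 also: phosphodiesterase inhibitor Ro 20-1724 added with compounds to block cAMP breakdown; potency is read from the fitted curve at half-maximal effect; nearly all actives have a fitted effect of over 60% in size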
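Cells in DMEM/10% FBS with G418 were pretreated with compounds in DMSO plus […] (300 uM stock) for 30 min at 37C. cAMP was measured by HTRF (cAMP-d2 plus anti-cAMP antibody-K) after 30 min at room temperature.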
RXFP1 agonist: qHTS Assay for Agonists of the Relaxin Receptor RXFP1; HEK293T-RXFP1 cAMP TR-FRET, 30 min; response scale: percent of porcine relaxin response, buffer zero; Potency, µM (highest dose often 57.5 µM), for the others: at the top dose activation, hits mostly activators; 0.3% of 370,000 active; Relaxin receptor 1 (Homo sapiens), Q9HBX9; active = well fitted activation curve with a large enough effect; inconclusive = small, poorly fitted or top-dose-only effect; also: potency is read from the fitted curve at half-maximal effect; % is scaled to controls: 0 for no effect and ±100 for the full control effect; nearly all actives have a fitted effect of over 60% in size
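Agonist response is measured as cAMP accumulation in an RXFP1-transfected HEK293T line under PDE4 inhibition. Values are scaled between buffer-only and 29 nM porcine relaxin, and EC50s come from standard Hill equation fits.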
gsp antagonist: qHTS for Antagonists of gsp, the Etiologic Mutation Responsible for Fibrous Dysplasia/McCune-Albright Syndrome: qHTS. Potency, µM (highest dose often 76.9 µM), for the others: at the highest dose activity change, negative = inhibition, actives largely listed as inhibitors. gsp-mutant cells, cAMP HTRF, 30 min. AID 624288, 2012. 0.4% of 340,000 active; calls by dose curve; cell line not stated here;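 also: intracellular cAMP measured with PDE inhibitor Ro 20-1724 present during compound exposure; potency is read from the fitted curve at half-maximal effect; % is scaled to controls: 0 for no effect and ±100 for the full control effect; nearly all actives have a fitted effect of over 65% in size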
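HTRF cAMP measurement after 30 min RT detection following 30 min, 37C compound treatment alongside […] (added as 300 uM solution) in G418-selected cells seeded at 2000/well and grown 16–24 h.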
TSHR antagonist: Antagonists of the Thyroid Stimulating Hormone Receptor: HTS campaign | Thyrotropin receptor (Homo sapiens), P16473 | TSHR-expressing cells, TSH-stimulated cAMP HTRF, 2 h; active compounds read low | activity change, negative = inhibition, % at 11.5 µM | 0.2% of 330,000 active | AID 504810, 2011;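 active = activity change below a set negative limit, meaning inhibition stronger than a set level, cut at about -70% in these data; inconclusive = activity change between two set negative limits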; also: % is scaled to controls: 0 for no effect and ±100 for the full control effect
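Read-out is FRET at 665 nm (cryptate excitation 337 nm) from a cryptate-tagged anti-cAMP antibody, competed by cell cAMP against cAMP-d2. Compounds are tested on freshly harvested TSHR cells challenged with 4nM TSH (EC80) for 2 hours at 37 deg C.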
RXFP1 antag: qHTS Assay for Antagonists of the Relaxin Receptor RXFP1; HEK293-RXFP1, relaxin-stimulated cAMP HTRF, 30 min; active compounds read low; 0.59% of 350,000 active; activity change, negative = inhibition, % at 57.5 µM; Relaxin receptor 1 (Homo sapiens), Q9HBX9;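 active = activity change of -60% or lower, but not beyond a set lower limit; inconclusive = change between -60% and -40%, or beyond the set limit; inactive = change above -40%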; also: % is scaled to controls: 0 for no effect and ±100 for the full control effect
* = called active by the depositor; ? = inconclusive; nt = no result given; ! = a repeat was not active; [ ] = remark or other dose.

SMILES	gsp ag	RXFP1 agonist	gsp antagonist	TSHR antagonist	RXFP1 antag
OCCN1CCN(C(=S)Nc2cccc(C(F)(F)F)c2)CC1	3%	1%	7%	-4	-69*!
c1ccc(N2CC3CCc4ccccc4C3=N2)cc1 (stereo not drawn)	10µM*	19%	9%	-5	5
O=[N+]([O-])c1ccc(-c2nnc3n2CCCCC3)cc1	?	2%	16%	6	-14
CC(C)Cc1nn2c(=O)cc(COC(=O)c3ccccc3NC(=O)c3ccccc3)nc2s1	nt	2%	nt	nt	14
CCOc1ccc(C(=O)C(CCC(CN(C)C)C(=O)c2ccc(OCC)cc2)CN(C)C)cc1 (stereo not drawn)	?	1%	-14%	13	?
CC(C)NC(=O)/C(C#N)=C/c1ccc(N(C)C)o1	-1%[15.4 µM]	-4%	35µM*	-19	-23
O=C(NCCc1ccccc1)c1ccc2nc(-c3ccco3)c(-c3ccco3)nc2c1	13%	2%	2%	9	-6
O/C(=C\c1nc2ccccc2nc1/C=C(\O)c1ccccc1)c1ccccc1	26%	4%	0%	-17	-112*
Cc1ccc(-n2nc(C)c3nc(CCC(=O)Nc4ccc(F)cc4)c(=O)n(C)c32)cc1	nt	6%	nt	nt	-19
O=C(N/N=C/c1ccc(OC(F)F)cc1)c1ccc(CSc2nc3ccccc3[nH]2)cc1	30%[15.4 µM]	3%	8.9µM*	5	?
NS(=O)(=O)c1ccc(-c2ccc(/C=C3\C(=O)Nc4ccccc43)o2)cc1	nt	1%	nt	-14	nt
CCCCC/C(C=O)=C\c1ccccc1	nt	nt	nt	nt	8
O=C(Nc1ccccc1)c1ccc(NC(=O)C2CC2)cc1	-42%	6%	9%	-26	0
O=C(NC1=C(Nc2ccc(Cl)cc2)C(=O)c2ccccc2C1=O)c1ccccc1	-30%	2%	-18%	13	-12
Cc1ccc(C)c(NC(=O)c2ccc3c(c2)N(Cc2ccc(F)cc2)C(=O)CS3=O)c1 (stereo not drawn)	-1%	0%	-4%	19	nt
CC(C(=O)Nc1nc(-c2ccc(F)c(F)c2)cs1)N1C(=O)C2CC=CCC2C1=O (stereo not drawn)	-3%	1%	35µM*	-17	?
Cc1ccc(S(=O)(=O)C(C#N)c2nc3ccccc3nc2N2CC(C)OC(C)C2)cc1C (stereo not drawn)	0%	2%	40µM*	-15	0
CC(C)CC(=O)NC(=S)Nc1cccc2nsnc12	-12%[15.4 µM]	5%	?	1	-70*
O=C(CCS(=O)(=O)c1ccc(F)cc1)Nc1nc(-c2ccccn2)cs1	16%	-2%	6%	-110*	-25
CCOC(=O)C(=O)CCc1ccccc1	nt	nt	nt	nt	-6
Cc1ccc(S(=O)(=O)NCCNS(=O)(=O)c2ccc(C)cc2)cc1	15%[15.4 µM]	-3%	-18%	-83*	-11
COC(=O)c1c(NC(=S)Nc2ccc(CC(=O)O)cc2)sc(C)c1C	?	18%	0%	-1	-63*
CC(=O)Nc1c(C(=O)Nc2cccc(C)c2)nnn1-c1ccc(C)cc1	nt	3%	nt	nt	nt
CCCS(=O)(=O)c1ncc(Cl)c(C(=O)Nc2c(C(=O)Nc3ccccc3)oc3ccccc23)n1	nt	-1%	nt	nt	-26
CCc1nc(Nc2ccncc2)c2oc3ccccc3c2n1	-19%	0%	0%	-2	-12
O=C(CS(=O)(=O)c1nc(-c2ccc(Cl)cc2)cn1-c1ccccc1)Nc1ccc(F)cc1F	nt	-3%	nt	nt	-64*
CCOC(=O)c1ccc(Nc2cc(C)nc(C)c2C(=O)OCC)cc1	-7%	3%	-4%	-10	1
O=C(NCc1cccnc1)C1CCN(S(=O)(=O)c2cc(Cl)ccc2Cl)CC1	6%	0%	1%	-1	-88*
COc1ccc(/C=C/C(=O)NNC(=O)c2cc(C)oc2C)cc1	-1%[15.4 µM]	3%	5%	-4	-62*
